Here are results for eight sequences from article PMC7862700, “An all-to-all approach to the identification of sequence-specific readers for epigenetic DNA modifications on cytosine”.

Common to all, as to test: DAPPL (digital affinity profiling via proximity ligation, sequencing); 10 mM Tris-HCl pH 7.5, 50 mM NaCl, 1 mM DTT, 4% glycerol, room temperature, 30 min; GST-TFs on glutathione beads, 16-mer random dsDNA library, 0.1% formaldehyde crosslink after washing; high values mean tight binding
Holding throughout (conditions): protein: recombinant; tags: N-terminal GST; dsDNA, one strand shown

One assay has as its target T1, FLI1 (Homo sapiens, UniProt Q01543 1-452).
T1 sequence: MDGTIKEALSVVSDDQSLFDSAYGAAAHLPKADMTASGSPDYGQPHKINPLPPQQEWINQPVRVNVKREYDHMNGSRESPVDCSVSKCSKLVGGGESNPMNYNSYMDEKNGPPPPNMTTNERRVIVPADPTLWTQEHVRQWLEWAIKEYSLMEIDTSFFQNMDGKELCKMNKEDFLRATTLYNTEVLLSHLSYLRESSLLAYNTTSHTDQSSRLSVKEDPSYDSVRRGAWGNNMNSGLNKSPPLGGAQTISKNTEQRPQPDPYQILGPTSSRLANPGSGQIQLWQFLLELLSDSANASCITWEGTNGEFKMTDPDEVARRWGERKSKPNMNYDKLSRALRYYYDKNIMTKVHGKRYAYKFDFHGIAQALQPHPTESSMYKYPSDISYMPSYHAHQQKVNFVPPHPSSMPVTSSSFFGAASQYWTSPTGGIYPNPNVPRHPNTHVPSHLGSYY
In short, it runs like this: (§1)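 Pools were built from human transcription factors expressed in yeast as GST fusions, captured on glutathione beads and DNA-barcoded, along with a tag-only sample. Incubation with 200 nmole of a 16-mer random double-stranded DNA library lasted 30 min at room temperature in Tris/NaCl/DTT/glycerol buffer, and was followed by washing, 0.1% formaldehyde crosslinking, proximity ligation, PCR amplification and Illumina NextSeq500 sequencing. Binding signal is the quotient of each hexamer's read frequency for a factor and its frequency for the tag-only sample.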

The target in a further assay is T2, ELK1 (Homo sapiens, UniProt P19419 1-428).
T2 sequence: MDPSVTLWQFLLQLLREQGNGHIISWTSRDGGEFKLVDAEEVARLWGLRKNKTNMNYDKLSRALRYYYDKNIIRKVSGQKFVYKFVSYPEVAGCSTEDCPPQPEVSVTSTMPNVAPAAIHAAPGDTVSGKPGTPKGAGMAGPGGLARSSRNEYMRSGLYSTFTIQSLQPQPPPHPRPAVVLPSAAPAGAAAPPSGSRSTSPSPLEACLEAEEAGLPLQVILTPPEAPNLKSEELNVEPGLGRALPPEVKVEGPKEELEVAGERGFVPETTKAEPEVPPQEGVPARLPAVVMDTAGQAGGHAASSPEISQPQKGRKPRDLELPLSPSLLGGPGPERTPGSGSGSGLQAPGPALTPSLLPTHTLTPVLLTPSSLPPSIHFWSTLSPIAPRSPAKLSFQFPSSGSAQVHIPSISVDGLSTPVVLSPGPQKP
In short, it runs like this: as §1

For another assay, the target named is T3, GABPA (Homo sapiens, UniProt Q06546 1-454).
T3 sequence: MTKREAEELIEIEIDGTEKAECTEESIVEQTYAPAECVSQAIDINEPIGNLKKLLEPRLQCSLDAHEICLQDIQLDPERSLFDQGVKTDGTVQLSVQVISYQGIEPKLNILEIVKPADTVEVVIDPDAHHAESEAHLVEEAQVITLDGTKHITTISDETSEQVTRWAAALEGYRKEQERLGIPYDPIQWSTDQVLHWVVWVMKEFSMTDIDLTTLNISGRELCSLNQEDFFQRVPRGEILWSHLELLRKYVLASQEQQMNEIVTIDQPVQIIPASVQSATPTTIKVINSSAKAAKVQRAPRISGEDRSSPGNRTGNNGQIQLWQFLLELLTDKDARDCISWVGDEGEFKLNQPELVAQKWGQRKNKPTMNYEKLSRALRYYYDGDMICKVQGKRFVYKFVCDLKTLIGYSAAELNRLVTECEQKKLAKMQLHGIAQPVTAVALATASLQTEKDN
In short, it runs like this:
as §1

A further assay addresses T4, ERG (Homo sapiens, UniProt P11308 1-479).
T4 sequence: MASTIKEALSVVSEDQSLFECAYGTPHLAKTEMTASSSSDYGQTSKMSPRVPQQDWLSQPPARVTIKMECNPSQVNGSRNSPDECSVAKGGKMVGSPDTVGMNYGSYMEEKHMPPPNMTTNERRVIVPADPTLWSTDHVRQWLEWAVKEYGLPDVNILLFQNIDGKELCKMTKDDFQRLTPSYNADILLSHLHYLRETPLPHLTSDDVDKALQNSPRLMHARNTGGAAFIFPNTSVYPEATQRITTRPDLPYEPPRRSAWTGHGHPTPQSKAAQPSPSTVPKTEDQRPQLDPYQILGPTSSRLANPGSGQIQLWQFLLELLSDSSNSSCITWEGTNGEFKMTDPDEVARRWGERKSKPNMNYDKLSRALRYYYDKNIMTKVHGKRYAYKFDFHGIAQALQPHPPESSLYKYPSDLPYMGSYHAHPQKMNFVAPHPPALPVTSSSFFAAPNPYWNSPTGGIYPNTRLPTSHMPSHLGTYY
In short, it runs like this: as §1

For another assay, the target named is ELF1 (Homo sapiens, UniProt P32519 1-619). In short, it runs like this: as §1
ELF1, sequence (P32519 whole entry): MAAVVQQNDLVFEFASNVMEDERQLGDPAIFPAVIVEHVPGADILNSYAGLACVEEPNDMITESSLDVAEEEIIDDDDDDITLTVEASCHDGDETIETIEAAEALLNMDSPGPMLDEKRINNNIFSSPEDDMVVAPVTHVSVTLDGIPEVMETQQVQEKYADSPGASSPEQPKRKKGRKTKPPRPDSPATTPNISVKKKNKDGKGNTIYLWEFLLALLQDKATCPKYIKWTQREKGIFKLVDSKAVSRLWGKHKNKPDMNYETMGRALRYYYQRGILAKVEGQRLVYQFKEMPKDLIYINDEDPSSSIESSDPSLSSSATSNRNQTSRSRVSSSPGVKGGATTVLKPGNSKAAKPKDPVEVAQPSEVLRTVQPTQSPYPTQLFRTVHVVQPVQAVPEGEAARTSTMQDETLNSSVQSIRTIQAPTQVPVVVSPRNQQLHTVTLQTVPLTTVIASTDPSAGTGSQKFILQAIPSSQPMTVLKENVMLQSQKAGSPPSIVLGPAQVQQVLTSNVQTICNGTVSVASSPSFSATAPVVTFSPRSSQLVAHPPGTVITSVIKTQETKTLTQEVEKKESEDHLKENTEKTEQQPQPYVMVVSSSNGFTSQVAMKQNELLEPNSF
Another assay deals with T5, EHF (Homo sapiens, UniProt Q9NZC4 1-300).
T5 sequence: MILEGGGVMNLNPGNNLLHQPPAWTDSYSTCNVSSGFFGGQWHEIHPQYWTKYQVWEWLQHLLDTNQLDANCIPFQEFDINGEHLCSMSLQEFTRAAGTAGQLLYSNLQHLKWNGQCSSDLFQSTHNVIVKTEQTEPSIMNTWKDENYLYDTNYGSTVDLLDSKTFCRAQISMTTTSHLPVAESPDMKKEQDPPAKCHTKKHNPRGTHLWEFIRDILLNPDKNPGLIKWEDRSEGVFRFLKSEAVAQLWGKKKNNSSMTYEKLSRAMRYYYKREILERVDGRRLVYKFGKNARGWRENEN
In short, it runs like this: as §1

The target of another assay is SPI1 (Homo sapiens, UniProt P17947 1-270). Put shortly: as §1
The target in a further assay is SPIB (Homo sapiens, UniProt Q01892 1-262). In short, it runs like this:
as §1

In the next assay the target is T6, ELK3 (Homo sapiens, UniProt P41970 1-407).
T6 sequence: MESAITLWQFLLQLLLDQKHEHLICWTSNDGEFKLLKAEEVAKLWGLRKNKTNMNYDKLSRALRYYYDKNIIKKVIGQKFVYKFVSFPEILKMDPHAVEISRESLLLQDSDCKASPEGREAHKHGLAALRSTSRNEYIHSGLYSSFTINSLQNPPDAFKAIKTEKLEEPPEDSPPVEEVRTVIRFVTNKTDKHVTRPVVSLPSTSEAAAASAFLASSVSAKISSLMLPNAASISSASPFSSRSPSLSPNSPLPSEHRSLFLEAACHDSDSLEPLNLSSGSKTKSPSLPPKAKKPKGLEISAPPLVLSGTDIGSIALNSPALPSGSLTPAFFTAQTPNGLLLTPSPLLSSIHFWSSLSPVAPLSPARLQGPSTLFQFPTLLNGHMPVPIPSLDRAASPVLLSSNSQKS
In short, it runs like this:
as §1

SPIB, sequence (Q01892 whole entry): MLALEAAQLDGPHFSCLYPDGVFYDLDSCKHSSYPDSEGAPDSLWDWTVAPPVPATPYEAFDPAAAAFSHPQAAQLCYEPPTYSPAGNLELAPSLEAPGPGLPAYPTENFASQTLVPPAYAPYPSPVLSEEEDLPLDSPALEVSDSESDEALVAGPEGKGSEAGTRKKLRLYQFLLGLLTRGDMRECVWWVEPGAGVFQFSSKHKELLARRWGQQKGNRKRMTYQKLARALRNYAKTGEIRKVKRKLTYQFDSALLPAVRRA

Consider AAAAAG, for which the binding signal with FLI1 is 1.18 fold enrichment (6-mer frequency, TF over GST control); in the assay with ELK1, 1.18 fold enrichment (6-mer frequency, TF over GST control); with GABPA, 1.25 fold enrichment (6-mer frequency, TF over GST control); with ERG, 1.19 fold enrichment (6-mer frequency, TF over GST control); with ELF1, 1.13 fold enrichment (6-mer frequency, TF over GST control); in the assay with EHF, 1.22 fold enrichment (6-mer frequency, TF over GST control). In addition, the binding signal was 1.72 fold enrichment (6-mer frequency, TF over GST control) with SPI1; 1.29 fold enrichment (6-mer frequency, TF over GST control) in the assay with SPIB; 1.2 fold enrichment (6-mer frequency, TF over GST control) with ELK3.

CCTCCT: the binding signal in the assay with FLI1 was 1.72 fold enrichment (6-mer frequency, TF over GST control); with ELK1, 1.45 fold enrichment (6-mer frequency, TF over GST control); in the assay with GABPA, 1.57 fold enrichment (6-mer frequency, TF over GST control); with ERG, 1.45 fold enrichment (6-mer frequency, TF over GST control); with ELF1, 1.5 fold enrichment (6-mer frequency, TF over GST control); in the assay with EHF it was 1.42 fold enrichment (6-mer frequency, TF over GST control). The binding signal with SPI1 was 1.7 fold enrichment (6-mer frequency, TF over GST control); with SPIB, 1.61 fold enrichment (6-mer frequency, TF over GST control); with ELK3, 1.48 fold enrichment (6-mer frequency, TF over GST control).

GATCTT: the binding signal was 1.29 fold enrichment (6-mer frequency, TF over GST control) with FLI1; 1.33 fold enrichment (6-mer frequency, TF over GST control) in the assay with ELK1; 1.32 fold enrichment (6-mer frequency, TF over GST control) with GABPA; 1.35 fold enrichment (6-mer frequency, TF over GST control) with ERG; 1.23 fold enrichment (6-mer frequency, TF over GST control) with ELF1; 1.22 fold enrichment (6-mer frequency, TF over GST control) with EHF. The binding signal with SPI1 was 1.19 fold enrichment (6-mer frequency, TF over GST control); with SPIB, 1.36 fold enrichment (6-mer frequency, TF over GST control); in the assay with ELK3 it was 1.29 fold enrichment (6-mer frequency, TF over GST control).

Take CCTCGA: the binding signal was 1.33 fold enrichment (6-mer frequency, TF over GST control) with FLI1; 1.26 fold enrichment (6-mer frequency, TF over GST control) in the assay with ELK1; 1.31 fold enrichment (6-mer frequency, TF over GST control) in the assay with GABPA; 1.3 fold enrichment (6-mer frequency, TF over GST control) in the assay with ERG; 1.27 fold enrichment (6-mer frequency, TF over GST control) in the assay with ELF1; 1.37 fold enrichment (6-mer frequency, TF over GST control) in the assay with EHF. Also, the binding signal with SPI1 was 1.26 fold enrichment (6-mer frequency, TF over GST control); in the assay with SPIB, 1.25 fold enrichment (6-mer frequency, TF over GST control); in the assay with ELK3, 1.18 fold enrichment (6-mer frequency, TF over GST control).

As for TTGAAA, the binding signal in the assay with FLI1 is 1.22 fold enrichment (6-mer frequency, TF over GST control); with ELK1 it was 1.25 fold enrichment (6-mer frequency, TF over GST control); in the assay with GABPA, 1.11 fold enrichment (6-mer frequency, TF over GST control); with ERG, 1.09 fold enrichment (6-mer frequency, TF over GST control); with ELF1 it was 1.23 fold enrichment (6-mer frequency, TF over GST control); in the assay with EHF it was 1.23 fold enrichment (6-mer frequency, TF over GST control). For the same sequence, the binding signal with SPI1 was 1.18 fold enrichment (6-mer frequency, TF over GST control); with SPIB it was 1.1 fold enrichment (6-mer frequency, TF over GST control); with ELK3 it was 1.09 fold enrichment (6-mer frequency, TF over GST control).

Regarding TATAAT, the binding signal with FLI1 was 1.14 fold enrichment (6-mer frequency, TF over GST control); with ELK1 it was 1.24 fold enrichment (6-mer frequency, TF over GST control); in the assay with GABPA, 1.12 fold enrichment (6-mer frequency, TF over GST control); with ERG, 1.07 fold enrichment (6-mer frequency, TF over GST control); in the assay with ELF1 it was 1.18 fold enrichment (6-mer frequency, TF over GST control); with EHF, 1.18 fold enrichment (6-mer frequency, TF over GST control). Besides, the binding signal with SPI1 is 1.15 fold enrichment (6-mer frequency, TF over GST control); in the assay with SPIB it was 1.15 fold enrichment (6-mer frequency, TF over GST control); in the assay with ELK3, 1.22 fold enrichment (6-mer frequency, TF over GST control).

Regarding TCCGCT, the binding signal was 2.39 fold enrichment (6-mer frequency, TF over GST control) with FLI1; 2.38 fold enrichment (6-mer frequency, TF over GST control) with ELK1; 2.06 fold enrichment (6-mer frequency, TF over GST control) with GABPA; 2.31 fold enrichment (6-mer frequency, TF over GST control) with ERG; 2.11 fold enrichment (6-mer frequency, TF over GST control) in the assay with ELF1; 2.33 fold enrichment (6-mer frequency, TF over GST control) in the assay with EHF. Also, the binding signal is 3.26 fold enrichment (6-mer frequency, TF over GST control) in the assay with SPI1; 2.37 fold enrichment (6-mer frequency, TF over GST control) with SPIB; 2.43 fold enrichment (6-mer frequency, TF over GST control) with ELK3.

On to TTGTTA, for which the binding signal in the assay with FLI1 is 1.32 fold enrichment (6-mer frequency, TF over GST control); in the assay with ELK1, 1.34 fold enrichment (6-mer frequency, TF over GST control); with GABPA it was 1.32 fold enrichment (6-mer frequency, TF over GST control); with ERG, 1.33 fold enrichment (6-mer frequency, TF over GST control); with ELF1 it was 1.29 fold enrichment (6-mer frequency, TF over GST control); with EHF it was 1.36 fold enrichment (6-mer frequency, TF over GST control). The binding signal is 1.26 fold enrichment (6-mer frequency, TF over GST control) with SPI1; 1.33 fold enrichment (6-mer frequency, TF over GST control) with SPIB; 1.47 fold enrichment (6-mer frequency, TF over GST control) in the assay with ELK3.
